Out of some 5,500 compounds screened, about 2,000 (36%) were called active. About 18% were inconclusive and are not listed. No stated cut-off is given here; in the data, active means normalized growth mostly below about 0.91 (no sharp cut-off); inconclusive means no clear call, values can overlap the other calls; inactive means mostly above about 0.92. This is one part of the list.
Assay: chemical genetic growth profiling, strain panel (AID 1159580);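 further: tested at 20 µM; growth read once vehicle control cultures reached saturation at 30 °C; 1 = growth at the plate median or of vehicle wells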
Details: growth OD
[1] = S. cerevisiae deletion strains, locus YAL013W, strain DEP1, stronger effect = lower value
[2] = S. cerevisiae deletion strains, locus YGR078C, strain PAC10, stronger effect = lower value
[3] = S. cerevisiae deletion strains, locus YJR075W, strain HOC1, stronger effect = lower value
[4] = S. cerevisiae deletion strains, locus YMR263W, strain SAP30, stronger effect = lower value
[5] = S. cerevisiae deletion strains, locus YNL153C, strain GIM3, stronger effect = lower value
[6] = S. cerevisiae deletion strains, locus YNL322C, strain KRE1, stronger effect = lower value
[7] = S. cerevisiae deletion strains, locus YBR229C, strain ROT2, stronger effect = lower value
[8] = S. cerevisiae deletion strains, locus YCL061C, strain MRC1, stronger effect = lower value
[9] = S. cerevisiae deletion strains, locus YDL101C, strain DUN1, stronger effect = lower value
[10] = S. cerevisiae deletion strains, locus YDR150W, strain NUM1, stronger effect = lower value
[11] = S. cerevisiae deletion strains, locus YEL061C, strain CIN8, stronger effect = lower value
[12] = S. cerevisiae deletion strains, locus YHR030C, strain SLT2, stronger effect = lower value
[13] = S. cerevisiae deletion strains, locus YHR087W, strain rtc3, stronger effect = lower value
[14] = S. cerevisiae deletion strains, locus YJR043C, strain POL32, stronger effect = lower value
[15] = S. cerevisiae deletion strains, locus YLR039C, strain RIC1, stronger effect = lower value
[16] = S. cerevisiae deletion strains, locus YLR058C, strain SHM2 (second series), stronger effect = lower value
[17] = S. cerevisiae deletion strains, locus YLR085C, strain ARP6, stronger effect = lower value
[18] = S. cerevisiae deletion strains, locus YLR262C, strain YPT6, stronger effect = lower value
[19] = S. cerevisiae deletion strains, locus YML094W, strain GIM5, stronger effect = lower value
[20] = S. cerevisiae deletion strains, locus YMR219W, strain ESC1, stronger effect = lower value
[21] = S. cerevisiae deletion strains, locus YNL298W, strain CLA4 (second series), stronger effect = lower value
[22] = S. cerevisiae deletion strains, locus YNR030W, strain Alg12, stronger effect = lower value
[23] = S. cerevisiae deletion strains, locus YPL055C, strain LGE1, stronger effect = lower value
[24] = S. cerevisiae deletion strains, locus YPL241C, strain CIN2, stronger effect = lower value
[25] = S. cerevisiae deletion strains, locus YPR135W, strain CTF4, stronger effect = lower value
[26] = S. cerevisiae strains, strain wild type, stronger effect = lower value
[27] = S. cerevisiae deletion strains, locus YDL134C, strain PPH21, stronger effect = lower value
[28] = S. cerevisiae deletion strains, locus YJL187C, strain SWE1, stronger effect = lower value

Measured: normalized growth

COc1ccccc1N1CCN(CCCCNS(=O)(=O)c2cccc3c(N(C)C)cccc23)CC1
inactive: [1] 0.944 | S. cerevisiae deletion strains, locus YAL040C, strain CLN3, stronger effect = lower value 0.979 | S. cerevisiae deletion strains, locus YCL061C, strain MRC1 (second series), stronger effect = lower value 0.976 | S. cerevisiae deletion strains, locus YDR363W, strain ESC2, stronger effect = lower value 0.939 | S. cerevisiae deletion strains, locus YER002W, strain NOP16, stronger effect = lower value 0.999 | [2] 0.997 | [3] 0.955 | [4] 0.979 | S. cerevisiae deletion strains, locus YMR307W, strain GAS1, stronger effect = lower value 0.994 | [5] 0.989 | S. cerevisiae deletion strains, locus YNL175C, strain NOP13, stronger effect = lower value 1.02 | S. cerevisiae deletion strains, locus YNL197C, strain WHI3, stronger effect = lower value 0.99 | S. cerevisiae deletion strains, locus YNL224C, strain SQS1, stronger effect = lower value 1.04 | [6] 0.951 | S. cerevisiae deletion strains, locus YOR083W, strain WHI5 (second series), stronger effect = lower value 1.02

CCOC(=O)c1cnn(-c2ccc(N)cc2)c1C(F)(F)F
inactive: [1] 0.979 | [7] 0.992 | [8] 0.979 | [9] 0.992 | [10] 1.02 | [11] 0.918 | [2] 1.01 | [13] 1.02 | [14] 0.983 | [3] 1.04 | [16] 0.996 | [20] 0.99 | [4] 0.994 | [5] 0.984 | [21] 0.861 | [6] 1.01 | [22] 0.936 | [23] 0.91 | [24] 0.871 | [25] 0.797 | [26] 0.977
active: [12] 0.378 | [15] 0.429 | [17] 0.695 | [18] 0.472 | [19] 0.848

CCOC(=O)c1cnn(-c2ccc(F)cc2)c1N
inactive: [1] 0.99 | [7] 0.992 | [9] 0.984 | [27] 1 | [10] 0.866 | [11] 0.984 | [2] 0.998 | S. cerevisiae deletion strains, locus YGR229C, strain SMI1, stronger effect = lower value 0.987 | [12] 1.07 | [13] 0.967 | [28] 0.989 | [14] 0.994 | [3] 0.9 | [15] 1.04 | [16] 0.995 | [17] 0.919 | [18] 1.04 | [19] 0.938 | [20] 0.995 | [4] 0.991 | [5] 0.974 | [21] 0.966 | [6] 0.987 | [22] 0.973 | [23] 0.869 | [24] 1.06 | [25] 0.844 | [26] 0.993

NNC(=O)c1cnn(-c2ccc(Cl)cc2)c1C(F)(F)F
inactive: [1] 0.992 | [7] 0.996 | [8] 0.983 | [9] 0.993 | [27] 1.03 | [10] 0.94 | [11] 0.998 | [2] 1.01 | [12] 0.976 | [13] 0.986 | [28] 1 | [14] 0.946 | [3] 1.01 | [15] 0.909 | [16] 1 | [17] 0.976 | [18] 1.01 | [19] 0.967 | [20] 0.998 | [4] 0.977 | [5] 1 | [21] 1.01 | [6] 1 | [22] 1.03 | S. cerevisiae deletion strains, locus YOL006C, strain TOP1, stronger effect = lower value 1.02 | [23] 0.883 | [24] 0.989 | [25] 0.916 | [26] 1.01

Source: PubChem BioAssay AID1159580 (chemical genetic matrix, 2015)
